# Results as given in PubChem BioAssay (NCATS).
# “And” between values parts separate entries of the source, which are not always exact repeats. Equal entries are not always repeated. Inconclusive results are not listed. Values without a mark were called inactive. Calls come from the whole dose curve; as a rule, active = well fitted cell-killing curve with a large enough effect in the repeat runs; inconclusive = weak or mixed curves; inactive = flat fitted curve, though single readings scatter.
# Assay: qHTS assay for small molecule agonists of the antioxidant response element (ARE) signaling pathway measured by Nrf2-dependant transcriptional activity - cell viability counter screen (AID 720653)
# Settings: ARE-bla HepG2 viability, CellTiter-Glo ATP luminescence, 16 h; hits give low values
# From the text: National Center for Advancing Translational Sciences [NCATS] NIH Chemical Genomics Center [NCGC] U.S. Environmental Protection Agency [EPA] National Institutes of Environmental Health Sciences [NIEHS] National Toxicology Program [NTP] Assay Overview: Oxidative stress has been implicated in the pathogenesis of a variety of diseases ranging from cancer to neurodegeneration. The antioxidant response element (ARE) signaling pathway plays an important role in the amelioration of oxidative stress. The CellSensor ARE-bla HepG2 cell line (Invitrogen) can be used for analyzing the Nrf2/antioxidant response signaling pathway. Nrf2 (NF-E2-related factor 2) and Nrf1 are transcription factors that bind to AREs and activate these genes. The CellSensor ARE-bla HepG2 cell line contains a beta-lactamase reporter gene under control of the Antioxidant Response Element (ARE) stably integrated into HepG2 cells. The activation of the report gene under culture conditions can be detected by fluorescence intensity. The cytotoxicity of the compounds against the ARE-bla HepG2 cell line was quantified by measuring the intracellular ATP content.
# Assay Protocol Summary: ARE-bla HepG2 cells were dispensed at 2,000 cells/5 ul/well in 1536-well black wall/clear bottom plates using a Multidrop Combi (ThermoFisher Scientific, Waltham, MA) dispenser. After the assay plates were incubated at 37C/5% CO2 for 5 hrs, 23 nL of compounds dissolved in DMSO, positive controls or DMSO only was transferred to the assay plate by a pintool work station (Kalypsys, San Diego, CA). The plates were incubated at 37C/5% CO2 for 16 hrs. After 1 uL of LiveBLAzer B/G FRET substrate was added using a Flying Reagent Dispenser (FRD) (Aurora Discovery, San Diego, CA), the assay plates were incubated at room temperature for 2 hrs. The fluorescence intensity was measured by an Envision (PerkinElmer, Shelton, CT) plate reader. Cell viability using CellTiter Glo viability assay (Promega, Madison, WI) was also measured by adding 4 ul/well of CellTiter-Glo reagent into the same assay plate using a FRD. After 30 min incubation at room temperature, the luminescence intensity in the plates was measured using a ViewLux (PerkinElmer) plate reader.
# % is set by controls: 0 for no effect and ±100 for the full control effect.
row,Structure (SMILES),max response
1,Cc1ccc(C)c(N)c1,0.0142%
2,CCN(C(=O)N(CC)c1ccccc1)c1ccccc1,-10.4%
3,C=CCCCC,-4.9%
4,CCC(C)(C)C(=O)O,-0.295%
5,CC/C(C)=N/O,-8.91%
6,O=C(Cl)c1cccc([N+](=O)[O-])c1,-1.32%
7,COC(=O)CCCC(=O)OC,4.37%
8,O=C(O)c1cc(Cl)cc(Cl)c1,0.662%
9,C=C(C)C(N)=O,-10.7%
10,Cc1ccc(C)o1,-12.8%
11,Cc1ccc(CO)cc1,-0.358%
12,ON=C1CCCCC1,5.44%
13,NS(=O)(=O)O,3.57%
14,CC1(N)CCC(C(C)(C)N)CC1 (stereo not given),1.22%
15,O=[N+]([O-])c1cccc(Cl)c1,-6.97%
16,Nc1cc(S(=O)(=O)O)ccc1O,3.72%
17,CC(=O)c1ccccc1[N+](=O)[O-],-1.99%
18,CNC(=O)N(c1ccccc1)c1ccccc1,-11.7%
19,O=CNc1ccccc1,-3.88%
20,COc1ccc(OC)cc1,4.82%

row,Structure (SMILES),max response
1,NC(=O)CCCCC(N)=O,-6.44%
2,O=C(O)c1ccccc1[N+](=O)[O-],-13.2%
3,O=C1OC(=O)c2c(Cl)c(Cl)c(Cl)c(Cl)c21,1.45% and 13.5%
4,CCNc1cc(O)ccc1C,9.97%
5,Nc1ccccc1S(=O)(=O)O,-0.944%
6,Cc1ccc2nc(-c3ccc(N)cc3)sc2c1S(=O)(=O)O,-24.5%
7,Cc1ccccc1C(=O)O,0.515%
8,CCOC(C)(C)C,-6.47%
9,CCCCCO,3.66%
10,Cc1cscn1,0.707%
11,CCCCOCCOCCOCCCC,10.5%
12,C=CC(=O)OCCCC,-3.72%
13,CC=O,5.19%
14,CC(C)(O)CCC(C)(C)O,-2.27%
15,O=C1NC(=O)c2cc([N+](=O)[O-])ccc21,-3.07%
16,COC(=O)c1ccccc1,3.39%
17,CC(=O)OC(C)C,-4.19%
18,Cc1ccccc1C=O,-9.4%
19,CN(C)CCCCl,19.9%
20,Cc1ccccc1C(N)=O,-2.23%
